High-throughput results as filed in PubChem BioAssay.
Compounds with a hit are over-represented: about 6.8% of the library has one in this group of screens.
MCF10A rerep: inducers of DNA re-replication in MCF 10A breast cells; MCF 10A DNA re-replication, Hoechst nuclear intensity, 48 h; Potency, µM (titrated, usually from 46.1 µM), inactives show at the top dose activity, positive = re-replication, hits mostly activators; 2.9% of 350,000 active; AID 624296; note: % of control where 0% means no effect; nearly all actives have a fitted effect of over 50% in size
SW480 rereplic: DNA re-replication induction in SW480 cells; 1.8% of 340,000 active; Potency, µM (top dose mostly 46.1 µM), inactives show top-dose re-replication activation, usual class: activators; SW480 DNA re-replication, Hoechst DNA content imaging, 48 h; AID 624297; note: % of control where 0% means no effect; nearly all actives have a fitted effect of over 55% in size
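Quantitative HTS format with DMSO vehicle controls; 48 hr drug incubation at 37 C, then 40 min Hoechst staining and scanning imager measurement at 405 nm excitation.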
KB-3-1 tox: KB-3-1 parental cell cytotoxicity; KB-3-1 viability, CellTiter-Glo ATP luminescence, 72 h; Potency, µM (series often up to 46.1 µM), usual class: cytotoxic; 1.4% of 400,000 active; AID 1347075; note: % is set by controls: 0 for no effect and ±100 for the full control effect; nearly all actives have a fitted effect of over 60% in size
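Using CellTiter-Glo luminescence, growth of non-resistant KB-3-1 adenocarcinoma cells is assessed 72 h after pin-tool compound addition at 37 °C. Normalized responses across the concentration series yield fitted curves.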
PINK1 modulator: modulators of PINK1 expression. 0.2% of 410,000 active. PINK1 immunofluorescence, high-content cytometry, 24 h. Potency, µM (titrated, usually from 76.6 µM), inactives show top-dose activation (PINK1 increase), usual class: activators. AID 624263; active = well fitted activation curve with a large enough effect; inconclusive = small, poorly fitted or top-dose-only effect; cell line not stated here; note: % of control where 0% means no effect; nearly all actives have a fitted effect of over 65% in size
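Decision-based qHTS: stable cells, 24 h exposure to five compound concentrations, CCCP as control. Fixed cells stained for PINK1 plus nuclear, mitochondrial and cell markers, cytometer read.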
KB-V1 MDR tox: KB-V1 MDR subline cytotoxicity; Potency, µM (titrated, usually from 46.1 µM), hits mostly cytotoxic; 3.4% of 400,000 active; KB-V1 MDR cells viability, CellTiter-Glo, 72 h; note: % is set by controls: 0 for no effect and ±100 for the full control effect; nearly all actives have a fitted effect of over 60% in size
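Cytotoxicity via CellTiter-Glo luminescence after 72 h compound exposure at 37 degrees C. Cells: drug-selected KB-V1 line, DMEM phenol-red free plus 10% FBS. Compounds tested at multiple concentrations; normalized data fitted to concentration-effect curves.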
TSG101-PTAP inh: blocks PTAP/TSG101 interaction to inhibit HIV-1 budding. Q99816. Fluorescence polarization, FITC-PTAP peptide / Tsg101 binding. Potency, µM (titrated, usually from 115 µM), for inactives: at the highest dose activity change, negative = inhibition, actives largely listed as inhibitors. 340,000 tested, under 10 active. AID 493005; active = well fitted inhibition curve with a large enough effect in the main read-out, with a control signal flat, not every such curve was filed as active; inconclusive = small, poorly fitted or top-dose-only effect, or effect the other way, or a change in a side signal; inactive = no such curve, though single readings can be large or run the other way; note: % of control where 0% means no effect
Target sequence (Q99816 whole entry, looked up): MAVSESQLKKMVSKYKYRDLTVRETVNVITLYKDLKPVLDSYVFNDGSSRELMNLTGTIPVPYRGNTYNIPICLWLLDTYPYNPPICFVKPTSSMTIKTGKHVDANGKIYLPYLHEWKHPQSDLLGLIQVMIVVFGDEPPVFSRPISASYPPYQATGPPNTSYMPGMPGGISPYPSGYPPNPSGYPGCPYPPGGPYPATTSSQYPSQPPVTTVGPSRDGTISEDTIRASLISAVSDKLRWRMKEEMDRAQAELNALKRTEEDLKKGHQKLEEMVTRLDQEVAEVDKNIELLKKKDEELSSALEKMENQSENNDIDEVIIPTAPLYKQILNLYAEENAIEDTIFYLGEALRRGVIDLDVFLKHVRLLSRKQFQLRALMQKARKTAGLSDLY
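Tsg101 binding domain (10 uM final) was mixed with compound and a FITC-labeled PTAP peptide (50 nM final) in HEPES pH 7.5 buffer with NaCl, Tween 20, EDTA and TCEP; fluorescence polarization was read after 20 min at r.t.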
* = called active by the depositor; i = inactive; ? = inconclusive; · = no result given; [ ] = another dose, or the depositor's remark. Unless noted, calls come from the whole dose curve; as a rule, active = well fitted curve in the direction sought with a large enough effect; inconclusive = small, poorly fitted or top-dose-only effect, or another doubt; inactive = no such curve, though single readings can be large; an effect the other way counts as inactive or inconclusive. Potency is the fitted concentration of half-maximal effect.

SMILES	MCF10A rerep	SW480 rereplic	KB-3-1 tox	PINK1 modulator	KB-V1 MDR tox	TSG101-PTAP inh
COC(=O)N/N=C/c1cc(C)n(-c2cccc3ccccc23)c1C	?	-174.1%	?	?	20.6µM*	-2.8%
CO[C@@H]1CN(C)C(=O)c2ccc(NC(=O)C3CCCC3)cc2OC[C@@H](C)N(Cc2ccc(F)cc2)C[C@H]1C	·	·	?	·	23.1µM*	·
COc1cc(/C=C2\COC/C(=C\c3cc(OC)c(OC)c(OC)c3)C2=O)cc(OC)c1OC	?	?	?	6.3%	?	-6.9%
O=c1c2ccccc2nc2c3ccccc3cnn12	25.5%	-12.2%	i	-1.7%	i	-0.3%
COc1ccc(NC(=O)c2ccc(CN3CCc4ccccc4C3)cc2)cc1OC	14.8%	?	?	5.4%	8.2µM*	-1.3%
Cc1ccccc1NC(=O)c1ccc(CN(c2ccccc2)S(=O)(=O)c2ccccc2)cc1	5.8%	9.6%	i	1.1%	10.3µM*	-3.3%
COc1cc(C=CC(=O)c2ccccc2)cc(OC)c1OC	·	·	?	-1.0%	23.1µM*	·
CC(C)C[C@H]1CNC(=S)N1C[C@H]1CCCN1C[C@H](CC(C)C)N1C[C@H](Cc2ccc(O)cc2)N(CC2CCCCC2)C1=S	·	·	?	-0.7%	16.4µM*	·
CCCCOC(=O)c1c(N)n(-c2ccc(OC)cc2OC)c2nc3ccccc3nc12	·	·	i	-5.3%	i	·
Cn1c(C(=O)N2CCCC(C(=O)NCCCSC3CCCCC3)C2)cc2sccc21 (stereo unspecified)	24.5%	0.3%	i	12.6%	8.2µM*	0.9%
O=c1cc(-c2ccccc2)nc(/C=C/c2ccccc2)[nH]1	18.4µM*	?	i	15.5%	i	-3.4%
COC(=O)c1ccc(NC(=O)N2CCN(c3nnc(C)c4c(C)n(-c5ccccc5)nc34)CC2)cc1	·	·	i	-0.3%	i	·
Cc1cccc(-n2ncc3c(Nc4c(C)n(C)n(-c5ccccc5)c4=O)ncnc32)c1	-6.6%	3.8%	i	5.5%	20.6µM*	-0.2%
COc1ccc(NC(=O)Nc2nccs2)cc1	?	11.6µM*	?	14.6%[38.3 µM]	7.31µM*	-3.9%
COC(=O)c1c[nH]c2c1-c1cc(C(=O)OCc3ccccc3)n(S(=O)(=O)c3ccc(C)cc3)c1C(=O)C2=O	12.1%	?	2.91µM*	-6.0%	5.8µM*	1.4%
CCc1sc(-c2cc3ccc(O)cc3oc2=O)nc1-c1ccc(C)cc1	·	·	i	0.7%	?	·
Cn1c(N2CCOCC2)c(/C=N/O)c2ccccc21	-4.9%	-2.6%	i	0.9%	i	-1.2%
COc1ccc(OC)c(NC(=O)CSc2nncc3ccc(OC)c(OC)c23)c1	?	-3.7%[9.22 µM]	i	-1.1%	i	3.0%
CCC(C)[C@H](NC(=O)NCc1ccc(Cl)cc1)C(=O)O (stereo partly specified)	-2.4%	-13.9%	i	-0.6%	?	-8.0%
CSc1cccc(N2C(=O)N(CC(=O)NCc3ccccc3Cl)c3ccccc3S2(=O)=O)c1	·	·	i	12.7%	i	·
CCOC(=O)c1cc(-c2ccccc2)n(CC(=O)NCc2ccccc2OC)c1C	·	·	·	11.8%	·	·
CC(=O)Nc1ccc(Br)c2ccccc12	3.8%	-13.1%	i	-0.9%	i	-4.2%
COc1ccc(CNC(=O)C(C#N)c2nc3ccccc3nc2N2CCCC2)cc1 (stereo unspecified)	11.6µM*	?	i	?	i	?
Cc1nc(Cc2nnc(SCC(=O)N3CCN(c4ccc(O)cc4)CC3)o2)cs1	8.0%	2.06µM*	i	-1.6%	i	-2.3%
O=C(NCCc1nnc2n1CCN(Cc1ccc(F)c(F)c1)CC2)c1ccoc1	·	·	·	1.7%	·	·
SMILES	MCF10A rerep	SW480 rereplic	KB-3-1 tox	PINK1 modulator	KB-V1 MDR tox	TSG101-PTAP inh
CC1(C(=O)NCc2cccs2)Cc2c(-c3cccc(C(F)(F)F)c3)ccnc2O1 (stereo unspecified)	·	·	?	2.0%	20.6µM*	·
COc1cccc(OCCNc2cc(N3CCOCC3)ccc2[N+](=O)[O-])c1	?	7.3%	i	4.0%	9.2µM*	-2.0%
COc1ccc(CN(C)S(=O)(=O)c2nnc(NC(=O)C(C)C)s2)cc1OC	·	·	?	1.3%	i	·
COc1cc2c(cc1NC(=O)CN(C)Cc1cccc(OC)c1OC)oc1ccccc12	7.31µM*	?	i	2.6%	?	-3.6%
CCN(CC)S(=O)(=O)c1ccc(N2C(=O)CC2(/C=C/c2ccccc2)C(=O)NC2CCCC2)cc1 (stereo unspecified)	?	?	i	8.6%	2.59µM*	-0.5%
COc1ccc(N2CC(NC(=O)C3CCCC3)CC2=O)cc1 (stereo unspecified)	·	·	·	0.3%	·	·
O=C1N=C(N2CCCCC2)S/C1=C\c1ccc(Br)cc1	1.5%	-10.4%	i	0.7%	i	-0.1%
Clc1ccc2nc(-c3ccncc3)cc(-c3ccccc3)c2c1	-7.5%	-10.9%	i	5.2%	i	1.1%
c1ccc(N2CCN(c3nc(NCc4ccco4)c4ccccc4n3)CC2)cc1	?	?	?	?	11.6µM*	0.7%
CC1=C(C(=O)Nc2ccccc2C)C(c2ccco2)n2ncnc2N1 (stereo unspecified)	·	·	i	5.3%	i	·
CCc1nnc(SCc2cc(C)ccc2C)c2cc3sc(C)cc3n12	·	·	·	-0.2%	·	·
O=C(/C=C/c1ccccc1)c1ccccc1	?	?	i	0.7%	?	0.0%
COc1ccccc1NC(=O)CCc1nc2ccccc2s1	1.6%	1.5%	i	1.3%	i	1.2%
CCS(=O)(=O)c1ncc(Cl)c(C(=O)Nc2ccc(S(=O)(=O)N3CCC(C)CC3)cc2)n1	1.84µM*	?	?	-2.2%	10.3µM*	1.6%
C=C(C)COc1ccc(-c2ncncc2-c2ccc(Br)cc2)c(O)c1	?	0.6%	i	?	i	-3.8%
O=c1c(Cc2c(F)cccc2Cl)c(O)ccn1Cc1ccc(F)cc1	20.4%	3.5%	i	0.5%	i	-9.4%
COc1ccc(N2CCN(C(=O)CSc3nnc(-c4cc5ccccc5cc4O)n3C)CC2)cc1	2.1%	-4.2%	18.4µM*	0.2%[38.3 µM]	2.31µM*	-8.5%
O=C(CSCCc1ccccn1)Nc1ccccn1	24.1%	-1.8%	?	0.0%	i	-6.0%
NC(=O)C1CCN(S(=O)(=O)c2ccc(N3CCCCS3(=O)=O)cc2)CC1	·	·	·	-0.4%	·	·
COc1ccc(C=C2SC(=S)NC2=O)c(OC)c1OC	27.0%	10.2%	?	-3.3%	14.6µM*	-5.5%
